According to PubChem BioAssay AID1224864 (Chung Lab, Department of Pediatrics, Emory University, 2016):
The campaign covered roughly 2,000 compounds. About 20 (1%) were called active. This is one part of a sample in which actives are shown more often than they occur. How the calls were made is not given here. Residues, ends and D or L forms follow the SMILES beside them. *: point of attachment. Boc = CC(C)(C)OC(=O)*; OBn = c1ccc(CO*)cc1

These compounds were tested against Cystic fibrosis transmembrane conductance regulator (Homo sapiens) (UniProt P13569) (assay: correctors of F508del-CFTR surface localization, primary screen, imaging, HeLa, high-content microscopy, immunofluorescence (AID 1224864;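 further: HeLa cells stably expressing F508del-CFTR stained with 3G11 antibody against NBD1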;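 on plasma membrane CFTR intensity: mean immunofluorescence in a thin cell-margin band taken as plasma membrane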)). Conditions: PM immunofluorescence imaging, 24 h, at 10 µM, stronger effect = higher value, relative to vehicle wells set at 100; total CFTR intensity: measured here: total cellular F508del-CFTR signal.
Sequence of Cystic fibrosis transmembrane conductance regulator (Homo sapiens) (P13569 whole entry, looked up, stated change not applied): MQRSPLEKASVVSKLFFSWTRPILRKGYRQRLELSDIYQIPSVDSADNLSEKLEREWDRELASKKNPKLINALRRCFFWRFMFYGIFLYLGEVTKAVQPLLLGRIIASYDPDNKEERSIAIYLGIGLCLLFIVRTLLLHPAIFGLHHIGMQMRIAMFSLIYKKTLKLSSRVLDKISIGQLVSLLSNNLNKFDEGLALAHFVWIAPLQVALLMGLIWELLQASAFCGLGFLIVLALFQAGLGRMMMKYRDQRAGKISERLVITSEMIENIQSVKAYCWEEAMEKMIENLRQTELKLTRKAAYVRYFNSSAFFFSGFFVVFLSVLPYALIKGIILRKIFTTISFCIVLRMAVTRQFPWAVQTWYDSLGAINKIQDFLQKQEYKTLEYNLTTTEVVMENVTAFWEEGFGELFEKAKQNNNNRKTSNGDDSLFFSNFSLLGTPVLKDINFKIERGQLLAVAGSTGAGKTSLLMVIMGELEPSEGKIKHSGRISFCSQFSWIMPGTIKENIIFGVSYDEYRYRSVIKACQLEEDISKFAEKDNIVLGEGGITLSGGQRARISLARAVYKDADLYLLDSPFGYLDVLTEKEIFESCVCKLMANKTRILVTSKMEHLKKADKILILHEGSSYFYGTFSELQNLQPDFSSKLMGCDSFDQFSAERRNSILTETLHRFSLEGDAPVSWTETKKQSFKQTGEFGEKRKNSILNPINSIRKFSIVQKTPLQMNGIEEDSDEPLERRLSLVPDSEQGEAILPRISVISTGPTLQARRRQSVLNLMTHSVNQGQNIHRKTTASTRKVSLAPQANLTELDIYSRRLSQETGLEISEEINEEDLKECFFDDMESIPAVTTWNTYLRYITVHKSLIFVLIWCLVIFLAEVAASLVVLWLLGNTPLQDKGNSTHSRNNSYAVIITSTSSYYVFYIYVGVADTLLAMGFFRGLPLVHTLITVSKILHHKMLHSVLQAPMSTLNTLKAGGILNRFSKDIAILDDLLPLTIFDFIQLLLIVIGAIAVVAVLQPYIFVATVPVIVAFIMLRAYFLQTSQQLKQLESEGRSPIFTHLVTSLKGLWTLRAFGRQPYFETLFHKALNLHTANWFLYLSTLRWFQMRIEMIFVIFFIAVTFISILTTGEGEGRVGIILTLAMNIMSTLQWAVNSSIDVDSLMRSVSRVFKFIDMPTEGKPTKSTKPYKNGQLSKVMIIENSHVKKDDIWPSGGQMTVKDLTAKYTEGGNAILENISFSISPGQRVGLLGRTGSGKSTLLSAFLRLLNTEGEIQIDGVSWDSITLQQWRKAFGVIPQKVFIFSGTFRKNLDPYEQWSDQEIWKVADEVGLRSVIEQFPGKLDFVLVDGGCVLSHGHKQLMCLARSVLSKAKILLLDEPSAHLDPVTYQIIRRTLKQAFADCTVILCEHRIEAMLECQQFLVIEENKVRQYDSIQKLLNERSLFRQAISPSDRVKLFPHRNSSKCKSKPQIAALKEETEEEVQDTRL

Row | Structure (SMILES) | plasma membrane CFTR intensity | total CFTR intensity [%]
1 | O=C(O)[C@H](Cc1ccccc1)NC(=O)N1CCC(Cc2ccccc2)CC1 | 89% (inactive) | 83
2 | Cc1cc(/C=N/O)c(C)n1-c1ccc(Br)cc1 | 78% (inactive) | 82
3 | COc1cc(C(=O)Nc2ccc(N(C)C)cc2)c([N+](=O)[O-])cc1OC | 100% (inactive) | 106
4 | COc1ccc(C(=O)CC2OC(=O)c3c2ccc(OC)c3OC)cc1 (stereo not drawn) | 118% (inactive) | 115
5 | CC(NC(=O)c1ccc(OC2CCN(Cc3ccccn3)CC2)cc1)c1ccccc1 (stereo not drawn) | 73% (inactive) | 66
6 | Cc1coc2c1c(C)cc1oc(=O)c(Cc3ccccc3)c(C)c12 | 91% (inactive) | 91
7 | CC(NCCc1ccc(O)cc1)C(O)c1ccc(O)cc1 (stereo not drawn) | 101% (inactive) | 96
8 | O=C(/C=C/c1ccco1)NCc1ccc2c(c1)OCO2 | 79% (inactive) | 77
9 | O=C1CC(c2ccc(OCCCCCOc3ccc(C4CC(=O)NC4=O)cc3)cc2)C(=O)N1 (stereo not drawn) | 96% (inactive) | 95
10 | Fc1ccc(C(c2ccc(F)cc2)N2CCN(C/C=C/c3ccccc3)CC2)cc1 | 99% (inactive) | 120
11 | Cc1csc(N)n1 | 86% (inactive) | 87
12 | CCOc1ccc(NC(=O)N[C@@H](CCSC)C(=O)OC)cc1 | 88% (inactive) | 88
13 | C=C(C)COc1ccc(-c2nc(N)ncc2-c2ccc(OC)cc2)c(O)c1 | 82% (inactive) | 81
14 | CNC[C@H](O)c1cccc(O)c1 | 92% (inactive) | 96
15 | COc1ccc2[nH]cc(CCNC(=O)C3CCCNC3=O)c2c1 (stereo not drawn) | 87% (inactive) | 85
16 | CC(=O)Nc1ccc(S(=O)(=O)c2ccc(N)cc2)cc1 | 97% (inactive) | 95
17 | O=C(O)c1ccc(N2C(=O)/C(=C\c3ccccc3)N=C2c2ccccc2)cc1 | 78% (inactive) | 78
18 | COc1ccc(CC(=O)c2c(O)cc(O)cc2O)cc1OC | 83% (inactive) | 82
19 | C=CCNc1nc2c(c(=O)n(C)c(=O)n2C)n1CC(=C)C | 82% (inactive) | 80
20 | CC(C)Cn1c(=S)[nH]c2cc(C(=O)O)ccc2c1=O | 78% (inactive) | 81
21 | CCNC(=O)c1sc2cc(C)ccc2c1Cl | 92% (inactive) | 95
22 | O=C(NNC(=O)c1cccs1)c1ccco1 | 93% (inactive) | 90
23 | CCOC(=O)C1C2C=CC3(CN(c4ccc(Cl)c(F)c4)C(=O)C13)O2 (stereo not drawn) | 84% (inactive) | 83

Row | Structure (SMILES) | plasma membrane CFTR intensity | total CFTR intensity [%]
24 | CC(=O)Nc1cc(O)cc(O)c1 | 83% (inactive) | 93
25 | CNC[C@H](O)c1ccc(O)c(O)c1 | 101% (active) | 120
26 | COC(=O)C1[C@H]2C(=O)N(Cc3cccs3)C[C@]23C=C[C@H]1O3 (stereo partly drawn) | 92% (inactive) | 95
27 | N#C/C(C(N)=O)=c1/ccc2c(c1)N1C3=C(CCCC3)CC3CCCCC31N=2 (stereo not drawn) | 109% (active) | 123
28 | CN(C)CCOCCOc1ccc(Cl)cc1Br | 81% (inactive) | 81
29 | CC(=O)[C@@H]1[C@@H](C(=O)c2ccc(C)cc2)[C@]2(C(=O)Nc3ccccc32)[C@H]2C=Cc3cc(F)ccc3N12 | 77% (inactive) | 114
30 | CCN(CC)CCOC(=O)C(c1ccccc1)c1ccccc1 | 86% (inactive) | 84
31 | COC(=O)c1ccccc1NC(=O)c1ccc(COc2ccc3c(c2)CCC3)cc1 | 84% (inactive) | 83
32 | COc1ccccc1NC(=O)N1CCc2[nH]c3ccc(Cl)cc3c2C1 | 92% (inactive) | 84
33 | O=c1[nH]c(Cc2ccccc2)nc2c1oc1ccccc12 | 78% (inactive) | 79
34 | Cc1ccc2c(c1)c1c(n2C)C(=O)CCC1 | 76% (inactive) | 75
35 | Cn1c(=O)c2nc3ccccc3nc2n(C)c1=O | 96% (inactive) | 90
36 | S=C(c1ccc2c(c1)OCO2)N1CCCCC1 | 83% (inactive) | 85
37 | C(=C\c1ccccc1)/CN1CCN(C(c2ccccc2)c2ccccc2)CC1 | 107% (active) | 125
38 | Cc1ccc(CN2CCN(CCCc3ccccc3)CC2CCO)cc1 (stereo not drawn) | 82% (inactive) | 85
39 | NC12CC3CC(C1)CC(O)(C3)C2 | 89% (inactive) | 91
40 | CCOC(=O)C1C(=O)CC(C)(O)C(C(=O)OCC)C1/C=C/c1ccccc1 (stereo not drawn) | 95% (inactive) | 102
41 | O=c1nc2n(c3c1oc1ccccc13)Cc1ccccc1-2 | 131% (inactive) | 133
42 | CSCCC(NC(C)=O)C(=O)Oc1ccc2c3c(c(=O)oc2c1)CCCC3 (stereo not drawn) | 80% (inactive) | 80
43 | O=C(O)C(O)c1ccccc1 (stereo not drawn) | 89% (inactive) | 81
44 | O=C(O)c1ccc(OCCn2ccnc2)cc1 | 77% (inactive) | 82
45 | CC(C)CN(C)Cc1c(C(=O)N2CCc3ccccc3C2)nc2ccc(Cl)cn12 | 77% (inactive) | 81
46 | O=C1CCCCCN1Cc1ccccc1 | 86% (inactive) | 90

Row | Structure (SMILES) | plasma membrane CFTR intensity | total CFTR intensity [%]
47 | COc1cc(CNc2nnnn2C)ccc1OCc1ccc(F)cc1Cl | 79% (inactive) | 78
48 | Cc1ccc2c(c1)C(C)(C)[C@]1(C)NC(=O)CCN21 | 94% (inactive) | 97
49 | COc1ccc(C2C(C(=O)c3ccco3)=C(O)C(=O)N2CC2CCCO2)cc1 (stereo not drawn) | 79% (inactive) | 83
50 | Cc1ccc([N+](=O)[O-])cc1NC1OC(CO)C(O)C1O (stereo not drawn) | 85% (inactive) | 85
51 | O=C(O)CCCN1C(=O)NC2NC(=O)NC21 (stereo not drawn) | 91% (inactive) | 95
52 | CC(=O)N1c2ccccc2C(C)=CC1(C)C | 80% (inactive) | 87
53 | O=C1CN(O)C=C2N=c3ccccc3=C2N1c1ccc([N+](=O)[O-])cc1 | 72% (inactive) | 74
54 | Cc1cc(O)c2/c(=N/N)c(-c3csc(C)n3)coc2c1 | 69% (inactive) | 71
55 | CC(C)NC[C@@H](O)c1ccc(O)c(O)c1 | 100% (inactive) | 111
56 | N#C/C(=C/c1ccccc1)C(=O)NCc1ccccc1 | 124% (active) | 125
57 | O=C1C=CC(=O)C(C2=C3C(=O)N(CCc4ccccc4)CC(=O)N3CCC2)=C1 | 108% (active) | 124
58 | N#C/C(=C\c1ccc(O)c(O)c1)C(=O)NCCCc1ccccc1 | 78% (inactive) | 83
59 | CC(C)CC(=O)N(Cc1ccc(F)cc1)C1CCS(=O)(=O)C1 (stereo not drawn) | 96% (inactive) | 98
60 | CCOC(=O)Cc1c(C)nc(N)[nH]c1=O | 82% (inactive) | 81
61 | CCNC(=O)C(Cc1ccccc1)NC(=O)OCc1ccccc1 (stereo not drawn) | 81% (inactive) | 80
62 | Cc1cc(C)cc(Nc2nc3c([nH]2)c(=O)n(C)c(=O)n3C)c1 | 98% (inactive) | 95
63 | O=C(CN1C(=O)c2ccccc2S1(=O)=O)Nc1ccccc1 | 84% (inactive) | 82
64 | Cc1coc2cc3oc(=O)c(CCC(=O)O)c(C)c3cc12 | 105% (inactive) | 107
65 | CS(=O)(=O)Oc1ccc2c(c1)O/C(=C\C=C\c1ccccc1)C2=O | 92% (inactive) | 97
66 | Fc1ccccc1CNCCC(Cc1ccccc1)c1ccc2c(c1)OCO2 (stereo not drawn) | 171% (inactive) | 228
67 | Cc1cc(OCC(=O)C(C)(C)C)c2c(C)c(C)c(=O)oc2c1 | 86% (inactive) | 86
68 | CC(C)CC(NC(=O)C(NC(=O)OC(C)(C)C)C(C)C)C(=O)NC(CCC(=O)OCc1ccccc1)C(N)=O (stereo not drawn) (Boc-Val-Leu-Glu(OBn)-NH2; configuration not given here) | 82% (inactive) | 80
69 | COc1ccccc1/C=C/CN1CCN(Cc2ccc(F)cc2)C(CCO)C1 (stereo not drawn) | 77% (inactive) | 77

Row | Structure (SMILES) | plasma membrane CFTR intensity | total CFTR intensity [%]
70 | O=C(/C=C/c1ccccc1)NCC1(c2ccccc2)CCOCC1 | 87% (inactive) | 84
71 | COc1ccc2c(c1OC)C(=O)NC(C)=C(C(=O)OC(C)(C)C)C2O (stereo not drawn) | 87% (inactive) | 90
72 | CCOC(=O)/C=C1\NC(C)(C)Cc2cc(OC)c(OC)cc21 | 86% (inactive) | 89
73 | COc1ccc2cc(C3(C)NC(=O)NC3=O)ccc2c1 (stereo not drawn) | 89% (inactive) | 88
74 | CCOc1ccc(C(=O)NC(C)C2COc3ccccc3O2)cc1 (stereo not drawn) | 82% (inactive) | 80
75 | CCOCc1cc(C)[nH]c(=O)c1C#N | 80% (inactive) | 83
76 | Cc1ccc2occ(C(=O)c3ccco3)c(=O)c2c1 | 86% (inactive) | 90
77 | Cc1cc(-c2nn(-c3ccccc3F)cc2CN2CCCC(O)C2)c(C)s1 (stereo not drawn) | 75% (inactive) | 76
78 | O=C1OC(=O)C2C1[C@@H]1CC[C@H]2O1 (stereo partly drawn) | 120% (active) | 133
79 | CCOC(=O)C1(CCCc2ccccc2)CCN(C2CCN(C(C)=O)CC2)CC1 | 94% (inactive) | 101
80 | CN(C)c1ccc(CNCCC(Cc2ccccc2)c2ccco2)cc1 (stereo not drawn) | 50% (inactive) | 41
81 | CC(=O)c1c(N)nc2n(c1=O)CCCCC2 | 80% (inactive) | 78
82 | CO[C@H]1C=CO[C@@]2(C)Oc3c(C)c(O)c4c(O)c(c(/C=N/N5CCN(C)CC5)c(O)c4c3C2=O)NC(=O)C(C)=CC=C[C@H](C)[C@H](O)[C@@H](C)[C@@H](O)[C@@H](C)[C@H](OC(C)=O)[C@@H]1C | 113% (active) | 137
83 | CN(CCCN1CCOCC1)Cc1cn(C)nc1-c1ccccc1F | 84% (inactive) | 87
84 | C#C[C@]1(O)CC[C@H]2[C@@H]3CCc4cc(O)ccc4[C@H]3CC[C@@]21C | 113% (inactive) | 106
85 | COc1ccc(C2c3c(n[nH]c3C)CC(C)(O)C2C(C)=O)cc1OC (stereo not drawn) | 87% (inactive) | 86
86 | Cc1cc(C(=O)NC(CC(C)C)C(=O)O)cc(C)c1[N+](=O)[O-] (stereo not drawn) | 73% (inactive) | 71
87 | CCC(C(=O)OCCN(CC)CC)c1ccccc1 (stereo not drawn) | 95% (inactive) | 100
88 | O=C(NCCO)c1ccc(Cl)c(Cl)c1 | 90% (inactive) | 90
89 | O=C(COc1ccccc1)N1CCN(c2ccccc2)CC1 | 88% (inactive) | 85
